# HIF-2a inh = inhibitors of HIF-2a; 786-0 RCC cells HIF-2a reporter, luciferase luminescence, overnight; inhibition, % at 18.8 µM; 0.72% of 360,000 active; AID 624352;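 active means inhibition of the luminescence signal of 40% or more relative to plate controls, in a single-dose primary screen at 18.75 µM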
# KKLEB tox = CF airway cell cytotoxicity counter-screen; KKLEB CF airway cells viability, ATPlite luminescence, overnight; stronger effect = lower value; cells stimulated with P. aeruginosa culture filtrate; activity change (cytotoxicity), % at 5 µM; 0.36% of 360,000 active; AID 602141;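 active means corrected activity change at or below -50% at 5 µM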
# TWEAK-Fn14 inh = TWEAK-Fn14 signaling inhibition; TWEAK-stimulated Fn14 reporter cells, luciferase luminescence, 8 h; inhibition, % at 10 µM; 2% of 360,000 active; in the data active means inhibition above about 50%
# TROY NFkB inh = blocks TROY-dependent signaling in reporter cells; Q293 LMP1-TROYcd NF-kB luciferase reporter, 4 h; 0.98% of 360,000 active; AID 1347056; inhibition, % at 10 µM;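 active means compounds whose plate-normalised and pattern-corrected inhibition of the luciferase reporter signal at the single screening dose is 50% or more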
# CF NFkB block = inhibitors of cystic fibrosis induced NF-kB; inhibition, % at 5 µM; 0.86% of 360,000 active; KKLEB NF-kB-GFP reporter, PAF-induced, GFP fluorescence overnight;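 active means at least 50% inhibition at 5 µM, scaled per plate between neutral and stimulator controls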;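 further: PAF is a Pseudomonas aeruginosa culture filtrate used as stimulus; plate controls were PAF-stimulated DMSO wells for no effect and unstimulated DMSO wells for full effect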
# Peg3 promoter = inhibitors of Peg3 promoter; inhibition, % at 20 µM; HeLa PEG-Prom luciferase reporter, luminescence, overnight; 1.7% of 360,000 active;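 active means inhibition of at least 50% at 20 µM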
# Numbers without * were called inactive; . = not tested or not shown. A selection: hits, their analogues and other compounds. The true share with any hit is near 4%.
SMILES,HIF-2a inh,KKLEB tox,TWEAK-Fn14 inh,TROY NFkB inh,CF NFkB block,Peg3 promoter
CC(=O)c1c(OC(=O)c2ccccc2Br)ccc2c(C)cc(=O)oc12,17,-13,54*,37,-3,17
O=S1(=O)CCOCCCN1Cc1ccccc1Br,13,-2,11,-1,5,-5
O=C(O)c1c2c(nc3ccccc13)/C(=C/c1ccc(O)cc1)CC2,-19,-3,77*,51*,-19,10
CCCCCCCCN1C(=O)[C@H](CC(=O)NCC2CCCCC2)C[C@@]2(C(=O)OCC)CCC=C12,-10,.,.,.,.,.
Oc1c(C(Nc2nccs2)c2ccc(C(F)(F)F)cc2)ccc2cccnc12 (centres undefined),87*,2,9,1,16,68*
CC(C)CN1CCN(C(=O)COC(=O)c2ccc(S(C)(=O)=O)c([N+](=O)[O-])c2)CC1,94*,-7,80*,21,79*,97*
CCC(=O)Nc1ccc(SC#N)cc1C,25,-1,6,9,-11,7
CN(Cc1cccc(Cl)c1Cl)C(=O)CCNC(=O)c1ccco1,-3,-5,-7,8,0,5
CC(C)N(C(=O)COC(=O)c1ccccc1C(=O)c1ccc(Cl)c([N+](=O)[O-])c1)C(C)C,19,-1,35,74*,41,74*
O=c1cccc2n1Cc1cc3ccccc3nc1-2,-179,14,-6,-61,-43,-242
COc1ccc(-n2c(SCC(=O)C(C)(C)C)nc3c(sc(=S)n3-c3ccccc3)c2=O)c(OC)c1,4,9,9,-13,-12,-6
CCOc1cc(/C=N/NC(=O)c2nn(C)cc2Br)ccc1OCc1ccccc1Cl,-7,13,57*,30,-23,3
Cc1cc(C)n(Cc2ccc(NC(=O)c3ccc(COc4ccccc4Br)cc3)cc2)n1,-68,-9,60*,23,-20,22
CC1CCN(CCCn2c(=S)[nH]c3ccc(N4CCOCC4)cc3c2=O)CC1,13,-67*,-16,8,8,4
Cc1c(Cl)cccc1Nc1n[nH]c(=S)s1,-40,-1,3,4,-17,101*
COc1ccc(-c2cc3cc(F)ccc3cn2)cc1,-183,4,24,-55,-2,-217
Cc1cccnc1C(NC(=O)C1CCN(Cc2ccc(Cl)cc2)CC1)c1ccc(F)cc1 (centres undefined),-2,-5,10,-4,14,20
Cc1cccc(Nc2nc(N)c([N+](=O)[O-])c(N3CCCC(C)C3)n2)c1 (centres undefined),-14,-18,64*,36,42,55*
FC(F)(F)c1nc2nc(Cl)c(Cl)nc2n1CCCN1CCOCC1,-6,4,2,8,-34,-3
CN(C)S(=O)(=O)N1CCC(Oc2cccc(C(=O)NCCC3=CCCCC3)c2)CC1,-60,12,50*,37,-13,-6
Cn1cc(Br)c(C(=O)N/N=C/c2cccc(OC3CSC3)c2)n1,-85,3,-9,-52,3,-55
COc1ccc(-n2c(C)cc(C(=O)COc3ccc(C)nc3[N+](=O)[O-])c2C)cc1,34,11,50,58*,-4,-15
COc1ccc(CC(=O)NC(C)c2nnc(SCc3nc4ccccc4c(=O)[nH]3)n2C)cc1 (centres undefined),5,5,75*,.,4,7
CC(C)CN(C(=O)CCCOc1ccc(Cl)cc1Cl)c1c(N)n(Cc2ccccc2)c(=O)[nH]c1=O,12,4,3,5,-9,26
COC(=O)c1[nH]c2ccccc2c1NC(=O)CN1CCN(c2cccc(Cl)c2)CC1,21,0,59*,31,-6,26
SMILES,HIF-2a inh,KKLEB tox,TWEAK-Fn14 inh,TROY NFkB inh,CF NFkB block,Peg3 promoter
COc1ccc(-c2nc(-c3ccc(NC(=O)c4ccncc4)cc3)no2)cc1OC,-7,6,94*,67*,-6,99*
CCCn1c(NC(=O)c2ccc(Cl)c(S(=O)(=O)N3CCCC3)c2)nc2ccccc21,12,-7,60*,34,-4,53*
O=C(Nc1ccccc1)Nc1ccc(Br)cc1F,-304,27,-15,-84,-5,-347
Cc1ccccc1NC(=O)Nc1nc(CN(C)C)cs1,-3,8,11,-3,-22,-28
CCCCNC(=O)c1ccc(Cn2c(=S)[nH]c3c([nH]c4ccc(OC)cc43)c2=O)cc1,-13,-63*,-25,22,60*,80*
CCOC(=O)C1(C)CCN1C(=O)/C=C/c1ccccc1 (centres undefined),-4,4,-3,-10,-25,0
COc1cc2nc(N3CCN(C(=O)C4COc5ccccc5O4)CC3)nc(N)c2cc1OC (centres undefined),2,-4,-36,-5,-15,-4
CNS(=O)(=O)c1cccc(C(=O)OCc2cc(=O)oc3c(C)c(O)ccc23)c1,15,5,34,51*,35,10
Cc1ccc(-c2nn(-c3ccccc3)cc2/C=C/C(=O)OCC(=O)NC2CC2)o1,-11,6,26,56*,-28,10
Cc1cc(C(=O)COc2cccc([N+](=O)[O-])c2)c(C)n1C1CC1,-292,3,-11,-33,12,-285
O=C(NCCN1CCOCC1)c1ccc2c(c1)N(Cc1cccc(F)c1)C(=O)c1ccccc1S2,26,-3,19,5,19,18
CC1(Cc2cc(Cl)ccc2C(F)(F)F)C(=O)Nc2cc(C(F)(F)F)ccc21 (centres undefined),28,-8,12,9,21,46
CCCCn1cnc2c(SCc3ccccc3F)nc(N)nc21,-192,-9,13,-34,-1,-158
O=C(O)CCCN1C(=O)/C(=C\C(Cl)=C\c2ccccc2)SC1=S,94*,-13,102*,26,-27,108*
CC(=O)Oc1c(I)cc(I)cc1C(=O)Nc1ccc(Cl)cc1,-121,-39,52*,52*,70*,20
COc1cc2sc3ccc(C#CC4(O)CCCCC4)cc3c(=O)c2cc1OC,-130,-36,92*,84*,4,-20
CCCOc1ccc(C(=O)N/N=C/c2c[nH]c3ccc(Br)cc23)cc1,14,2,8,-11,2,51*
COc1ccccc1NC(=O)c1cc2cc(Br)ccc2cc1O,-53,-33,67*,38,49,-40
